Rows were chosen to be rich in hits. Some 5.6% of all compounds tested hit in one or more screens of this group.
H9c2 protect: modulators protecting cardiomyocytes from myocardial damage | AID 588492 | H9c2 cardiomyocytes, H2O2 injury protection, ATPLite, 2 h | protection from H2O2 cell death, % at 20 µM | 360,000 tested, 0.63% active;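 active means compounds giving at least 50% protection of heart cells from peroxide-induced death in the single-dose screen, raw or plate-pattern-corrected value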;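 further: 0% = DMSO wells with peroxide and 100% = DMSO wells without peroxide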
M18AAP inhibitor: PfM18AAP enzyme inhibition; recombinant PfM18AAP, H-Glu-NHMec fluorogenic cleavage; inhibition, % at 7.35 µM; 290,000 tested, 1.2% active;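 active means inhibition above the campaign mean inhibition over all tested compounds plus 3 SD, cut at about 28% in these data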;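 further: 0% = plate median of test compound wells and 100% = 2 mM ZnCl2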
PHOSPHO1 block: inhibitors of human PHOSPHO1 phosphatase. Q8TCT1. inhibition, % at 13.3 µM. recombinant PHOSPHO1, absorbance phosphatase assay. 290,000 tested, 1.1% active; in the data active means inhibition above about 60%
Target sequence (Q8TCT1 whole entry, looked up): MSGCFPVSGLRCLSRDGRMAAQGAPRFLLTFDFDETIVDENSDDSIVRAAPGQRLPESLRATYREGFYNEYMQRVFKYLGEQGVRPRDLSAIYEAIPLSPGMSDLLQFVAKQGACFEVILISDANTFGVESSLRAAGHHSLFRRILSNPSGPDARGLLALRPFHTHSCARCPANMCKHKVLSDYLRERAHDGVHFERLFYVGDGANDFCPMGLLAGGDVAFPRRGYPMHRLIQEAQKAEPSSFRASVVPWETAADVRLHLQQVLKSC
PfG6PD inh: PfG6PD (Plasmodium falciparum) enzyme inhibition | PfGluPho enzyme, NADPH resazurin-diaphorase fluorescence | inhibition, % at 20 µM | 350,000 tested, 0.78% active;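 active means inhibition reaching at least a set limit at 20 µM in the primary screen, cut at about 59% in these data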;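 further: 0% = DMSO wells with substrate and 100% = DMSO wells lacking glucose-6-phosphate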
ALR inh: inhibitors of human sulfhydryl oxidase ALR; P55789; purified ALR, DTT oxidation, H2O2 HRP-luminol luminescence; inhibition, % (concentration not given with the values); 290,000 tested, 3.8% active;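 active means mean replicate inhibition above about 79%, with every replicate also reaching it, limit read from the data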
Target sequence (P55789 whole entry, looked up): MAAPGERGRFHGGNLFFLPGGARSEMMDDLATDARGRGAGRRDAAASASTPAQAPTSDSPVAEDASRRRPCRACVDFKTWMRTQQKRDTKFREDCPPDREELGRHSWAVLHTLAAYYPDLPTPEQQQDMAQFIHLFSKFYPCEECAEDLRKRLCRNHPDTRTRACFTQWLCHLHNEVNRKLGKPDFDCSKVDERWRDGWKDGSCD
Numbers without * were called inactive; · = not tested or not shown.

SMILES	H9c2 protect	M18AAP inhibitor	PHOSPHO1 block	PfG6PD inh	ALR inh
OC[C@@H]1CN(CCNc2ccccc2)C[C@H](n2cnc3c(NCc4ccncc4)ncnc32)O1	-3	·	·	·	·
Cc1ccc(N(Cc2ccccc2)C(=O)c2ccc(Cl)c(S(=O)(=O)N3CCOCC3)c2)cc1	0	·	·	27	·
CCC(=O)Nc1cccc(-c2cnc3ccccc3n2)c1	2	-6	-2	-7	88*
CCOC(=O)C(=O)N/N=C(/c1ccccc1)c1ccc(OC)cc1	13	11	16	3	-7
O=C(N=C1SC2CS(=O)(=O)CC2N1Cc1ccc(Cl)cc1)C1CC1 (stereo not given)	0	3	22	-3	1
CC(C)(C)OC(=O)C[C@@H]1C/C=C\C[C@H](CC(=O)N(CCO)Cc2ccccc2)C(=O)N[C@H](C(C)(C)C)COC1=O	3	·	·	-13	-1
O=C(O)c1cc(N/N=C/c2ccc3c(c2)OCO3)ccc1Cl	-2	19	11	18	37
COc1ccccc1OCc1nnc(SCC(=O)NCc2ccco2)n1Cc1ccco1	5	-27	65*	27	52
CC1CN(S(=O)(=O)c2cccc(C(=O)NCc3ccco3)c2)CC(C)O1 (stereo not given)	1	·	·	0	·
Cc1cccc(NC2SC(=O)N(c3ccccc3)C2=O)c1 (stereo not given)	5	8	-31	3	-15
COc1ccc(N2CCN(C(=O)CCCn3nnnc3CN3CCOCC3)C(C)C2)cc1 (stereo not given)	0	7	46	-3	99*
CCOC(=O)C1CCN(C2=NC(=O)/C(=C/c3ccccc3OC)S2)CC1	8	-8	50	-6	-4
CSCCC(NC(=O)c1cc(C)oc1C)C(=O)O (stereo not given)	-2	-2	90*	8	-5
CCN(CC(=O)NCc1cccs1)C(=O)/C=C/c1cc(OC)c(OC)c(OC)c1	1	·	·	15	·
O=c1c(-c2ccc(O)cc2)coc2c([C@@H]3O[C@H](CO)[C@@H](O)[C@H](O)[C@H]3O)c(O)ccc12	0	·	·	-16	99*
O=C(O)c1ccc2noc(-c3ccccc3)c2c1	4	15	-10	6	23
CCC(C)NC(=O)c1nc2c(nnn2Cc2ccccc2Cl)c(=O)[nH]1 (stereo not given)	6	8	18	6	88*
COc1cccc(N(CC(=O)NC2CCCC2)C(=O)CCC(=O)Nc2cc(C)on2)c1	2	2	19	4	·
COc1cc(N)c(Cc2nccc3cc(OC)c(OC)cc23)cc1OC	-10	9	37	15	88*
CC(=C\C(=O)O)/C(=C\c1cccc2ccccc12)C(=O)O	4	-2	20	-36	·
COc1ccc(/C=N/c2oc(-c3ccccc3)cc2C#N)cc1	0	11	28	-9	97*
O=[N+]([O-])c1ccccc1OCCOCCOc1cccc2cccnc12	2	3	-4	3	3
COC(=O)CC1=NN(c2nc3ccccc3s2)C(=O)/C1=C/N(C)C	-9	1	0	0	96*
CCN(CC)c1nc(C=Cc2ccc(N(C)C)cc2)c2nccnc2n1	4	·	·	6	·
CC1=C(C)CS(=O)N(S(=O)(=O)c2ccccc2)C1 (stereo not given)	2	6	0	55	99*
SMILES	H9c2 protect	M18AAP inhibitor	PHOSPHO1 block	PfG6PD inh	ALR inh
CC(=O)N1CCC2(CC1)NC(=O)N(c1ccccc1)N2	-2	6	9	4	98*
CC(=O)c1ccccc1Oc1cc(NN2CCCCC2)c([N+](=O)[O-])cc1[N+](=O)[O-]	-1	4	-41	-11	·
COc1cc(C(=O)CCN2CCC(c3ccccc3)C2)cc(OC)c1OC (stereo not given)	-31	-12	-16	-1	98*
CN(Cc1cn(-c2ccccc2)nc1-c1ccc2c(c1)OCO2)Cc1nccn1C	-2	0	0	4	-11
CC(=O)N1C=Cc2c(c(C)c3c([nH]c4ccccc43)c2C)C1	·	13	23	·	·
Cc1ccc(S(=O)(=O)N/N=C2/CCCCC2C2CCCCC2)cc1[N+](=O)[O-] (stereo not given)	-1	4	-5	-12	·
CC(C(=O)N1CCc2ccccc21)N1CCN(S(=O)(=O)c2ccc3c(c2)OCCCO3)CC1 (stereo not given)	1	·	·	8	·
Cc1ccc(N(CC(=O)NCc2ccc3c(c2)OCO3)S(=O)(=O)c2c(C)noc2C)cc1	1	11	33	-4	97*
C=CCn1c(SCC(=O)Nc2ccc(NC(=O)c3ccco3)c(OC)c2)nnc1-c1ccncc1	15	18	-3	10	99*
N#Cc1ccc(NC(=O)CN2C(=O)NC3(CCCC3)C2=O)cc1	-2	-3	20	-18	·
O=C(Nc1ccc(F)cc1)Nc1nnc(Cc2ccccc2F)s1	-19	-4	8	14	-6
COC(=O)Nc1ccc(S(=O)(=O)Nc2ccc(O)cc2)cc1	-11	-7	-1	4	89*
CCCN1CCN(CCCNC(=O)C2CCN(c3nnc(-n4c(C)ccc4C)s3)CC2)CC1	1	0	65*	-15	12
CN(C)S(=O)(=O)c1ccc(C(=O)N2CCN(S(=O)(=O)c3ccc4c(c3)OCCO4)CC2)cc1	8	·	·	-5	·
O=C1CCC(=O)N1CNc1ccc(Oc2ccccc2)cc1	4	-1	21	14	98*
CCCc1ccc(-c2c(C)sc(N)c2C#N)cc1	-23	20	17	23	92*
O=c1cc(O)nc(SCc2ccccc2)[nH]1	5	-6	-18	2	98*
CCCCCCc1c(C)nc(-n2[nH]c(C)c(CCO)c2=O)[nH]c1=O	15	2	38	-1	86*
Cc1cccc(NC(=O)CSc2nc3[nH]c(=O)cc(O)c3s2)c1	-2	·	·	2	99*
CC(=O)c1ccc(S(=O)(=O)N2CCNC(=O)C2)cc1	-4	·	·	2	97*
Fc1ccc(-c2nn3c(C4COc5ccccc5O4)nnc3s2)cc1 (stereo not given)	0	-7	79*	56	-6
OC1CC2CCC(C1)N2CCCN1c2ccccc2Sc2ccc(Cl)cc21 (stereo not given)	-17	·	·	18	·
COc1ccccc1N1CCN(C(=O)CCSCc2ccccc2F)CC1	4	2	-3	-22	96*
O=C1C2C3C=CC(CO)(O3)C2C(=O)N1c1ccccc1-c1ccccc1 (stereo not given)	-21	-140	-5	82*	4
Cc1cc(NC(=O)c2ccoc2C)ccc1Br	-6	·	·	26	89*
SMILES	H9c2 protect	M18AAP inhibitor	PHOSPHO1 block	PfG6PD inh	ALR inh
O=C(CC1C[C@H](C(=O)N2CCCCC2)[C@@]2(CCc3ccccc3)c3[nH]c4ccccc4c3CCN2C1=O)NCCc1ccccn1 (stereo not given in full)	-5	·	·	17	·
CS(=O)(=O)Oc1ccc(/C=C2\C(=N)N3N=C(CC(=O)N4CCOCC4)SC3=NC2=O)cc1Cl	0	6	22	10	82*
Cc1sc2ncn(CC(=O)NCCCC(=O)Nc3ccc(C(C)C)cc3)c(=O)c2c1C	-3	5	37	9	-4
CC1(C)c2cc(O)ccc2OC1N1CCOCC1 (stereo not given)	2	-54	31	-1	99*
Cc1ccc(NC2CCCN(C(=O)CCN3CCOCC3)C2)cc1C (stereo not given)	3	7	42	23	99*
CCOc1ccc(CN2CCN(CCCc3ccccc3)CC2CCO)cc1 (stereo not given)	-6	-1	·	3	·
Cn1c(-c2sc(=S)n(-c3ccccc3)c2N)nc2ccccc21	-6	0	-8	-1	-5

Source: PubChem BioAssay (several laboratories)
